Data as given in the supplement of paper PMC10849652.
Of roughly 7,900 targets only a part is listed; those with a hit were picked by preference. About 0.6% of all pairs of compound and target were hits.

Experiments:
Experiment in all cases: log2 fold change, soluble protein after heating vs DMSO (PISA); higher = thermal stabilisation; K562 cells, 10 uM, 30 min; active = over 0.2 and 3.5 SD of the protein, either way, in both replicates (recomputed)
[1] = compound: C1=CC=C(C=C1)[C@H](COC2=CC3=C(C=C2)NC(=O)N3)NC(=O)C4=CC=CN(C4=O)CC5=CC(=C(C=C5)F)F
In short: (§1)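 Thermal stability values are relative to control samples and come from duplicates. They are expressed as log2 fold changes. For measurement, K562 cells (2×10^6 cells/mL) received 10 μM compound for 30 min, and aliquots were heated for 3 min over 48°C-58°C, pooled, and extracted at 4°C in PBS with 0.5% NP-40. Soluble protein, the supernatant after 21,000xg for 90 min, was quantified by TMTpro 16plex LC-MS/MS with equalised channel sums.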

[2] = compound: CC1=C(SC2=C1C(=N[C@H](C3=NN=C(N32)C)CC(=O)N)C4=CC=C(C=C4)Cl)C
In short: as §1

[3] = compound: CC1=C2C(=CC=C1)N=C(N(C2=O)C3=CC=CC=C3C)CN4C=NC5=C(N=CN=C54)N
In short: as §1

[4] = compound: Cc1sc2c(c1C)C(c1ccc(Cl)cc1)=N[C@@H](CC(=O)OC(C)(C)C)c1nnc(C)n1-2
In short: as §1

[5] = compound: c1ccc([C@@H]2C[C@H]2NC2CCNCC2)cc1
In short: as §1

Measured: log2 fold change

OGFOD1 (UniProt Q8N543)
inactive: [1] -0.02 | [2] 0.047 | [3] 0.041 | [4] -0.015 | [5] -0.007

OSBPL8 (UniProt Q9BZF1)
inactive: [1] -0.051 | [2] -0.071 | [3] 0.007 | [4] -0.018 | [5] -0.002

NIPSNAP2 (UniProt C9J7B1)
inactive: [1] -0.069

NA (UniProt J3KR12)
inactive: [1] -0.042

MYSM1 (UniProt Q5VVJ2)
inactive: [1] 0.07

NMD3 (UniProt Q96D46)
UniProt Q96D46, sequence (Q96D46 whole entry, looked up): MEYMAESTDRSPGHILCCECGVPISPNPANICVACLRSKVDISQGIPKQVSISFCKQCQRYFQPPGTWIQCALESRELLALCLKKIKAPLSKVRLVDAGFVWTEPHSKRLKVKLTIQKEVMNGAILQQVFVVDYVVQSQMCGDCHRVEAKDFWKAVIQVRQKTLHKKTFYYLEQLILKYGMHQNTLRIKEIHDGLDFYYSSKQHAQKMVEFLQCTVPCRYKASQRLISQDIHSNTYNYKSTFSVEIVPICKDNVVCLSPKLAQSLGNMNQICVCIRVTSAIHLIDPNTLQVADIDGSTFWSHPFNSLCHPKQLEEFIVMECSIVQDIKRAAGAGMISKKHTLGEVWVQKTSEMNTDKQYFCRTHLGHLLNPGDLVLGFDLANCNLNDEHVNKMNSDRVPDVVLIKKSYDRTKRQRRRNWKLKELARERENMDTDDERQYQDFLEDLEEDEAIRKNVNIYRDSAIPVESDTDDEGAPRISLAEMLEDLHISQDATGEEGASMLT
inactive: [1] -0.046 | [2] 0.049 | [3] 0.01 | [4] -0.02 | [5] -0.11

NDUFA9 (UniProt Q16795)
inactive: [1] -0.005 | [2] 0.075 | [3] 0.078 | [4] -0.014 | [5] -0.054

NDUFA12 (UniProt Q9UI09)
inactive: [1] -0.046 | [2] 0.126 | [3] 0.145 | [4] -0.086 | [5] -0.051

NRGN (UniProt Q92686)
inactive: [1] 0.048

OSTC (UniProt Q9NRP0)
inactive: [1] -0.031 | [2] 0.048 | [3] 0.063 | [4] -0.213 | [5] 0.048

NKTR (UniProt P30414)
inactive: [1] 0.014

MRPS24 (UniProt Q96EL2)
inactive: [1] -0.016 | [2] -0.026 | [3] -0.026 | [4] 0.148 | [5] 0.037

NMRAL1 (UniProt Q9HBL8)
inactive: [1] -0.12 | [2] -0.017 | [3] 0.025 | [4] -0.139 | [5] -0.094

NMNAT1 (UniProt Q9HAN9)
UniProt Q9HAN9, sequence (Q9HAN9 whole entry, looked up): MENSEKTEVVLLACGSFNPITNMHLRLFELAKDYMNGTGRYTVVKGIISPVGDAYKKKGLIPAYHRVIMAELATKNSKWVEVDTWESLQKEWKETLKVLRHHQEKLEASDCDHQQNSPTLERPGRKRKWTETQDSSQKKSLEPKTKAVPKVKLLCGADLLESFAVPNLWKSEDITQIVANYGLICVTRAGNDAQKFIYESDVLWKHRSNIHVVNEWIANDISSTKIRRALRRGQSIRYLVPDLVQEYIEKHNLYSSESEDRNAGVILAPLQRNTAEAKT
inactive: [1] 0.1 | [2] -0.055 | [3] -0.088 | [4] 0.304 | [5] 0.02

NIBAN1 (UniProt Q9BZQ8)
inactive: [1] -0.017 | [2] 0.015 | [3] 0.056 | [4] 0.028 | [5] 0.03

MPP1 (UniProt Q00013)
UniProt Q00013, sequence (Q00013 whole entry, looked up): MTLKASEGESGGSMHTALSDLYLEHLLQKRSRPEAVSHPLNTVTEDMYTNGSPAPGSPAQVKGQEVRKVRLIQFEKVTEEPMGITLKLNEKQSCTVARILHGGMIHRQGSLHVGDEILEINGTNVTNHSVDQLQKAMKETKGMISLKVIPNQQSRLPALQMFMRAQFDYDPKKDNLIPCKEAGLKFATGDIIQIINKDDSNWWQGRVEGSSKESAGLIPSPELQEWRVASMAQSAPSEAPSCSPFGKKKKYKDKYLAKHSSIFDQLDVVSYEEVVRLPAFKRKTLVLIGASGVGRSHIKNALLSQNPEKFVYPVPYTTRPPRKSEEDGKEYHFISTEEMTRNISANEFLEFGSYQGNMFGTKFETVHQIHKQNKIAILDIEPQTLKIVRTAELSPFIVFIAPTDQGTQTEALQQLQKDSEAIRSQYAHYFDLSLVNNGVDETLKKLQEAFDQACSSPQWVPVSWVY
inactive: [1] -0.055 | [2] -0.06 | [3] 0.051 | [4] -0.024 | [5] 0.013

MRPS31 (UniProt Q92665)
inactive: [1] -0.042 | [2] 0.028 | [3] 0.021 | [4] 0.044 | [5] -0.031

MORC3 (UniProt Q14149)
inactive: [1] -0.043 | [2] 0.014 | [3] 0.132 | [4] 0.017 | [5] 0.062

NUDT16 (UniProt Q96DE0)
UniProt Q96DE0, sequence (Q96DE0 whole entry, looked up): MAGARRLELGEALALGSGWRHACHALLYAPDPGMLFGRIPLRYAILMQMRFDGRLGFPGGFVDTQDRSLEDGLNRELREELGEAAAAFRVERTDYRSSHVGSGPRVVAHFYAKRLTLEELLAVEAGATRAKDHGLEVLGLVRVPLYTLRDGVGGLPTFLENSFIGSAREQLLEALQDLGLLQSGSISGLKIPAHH
inactive: [1] 0.029 | [2] 0.085 | [3] -0.045 | [4] -0.075 | [5] -0.006

NACC1 (UniProt Q96RE7)
UniProt Q96RE7, sequence (Q96RE7 whole entry, looked up): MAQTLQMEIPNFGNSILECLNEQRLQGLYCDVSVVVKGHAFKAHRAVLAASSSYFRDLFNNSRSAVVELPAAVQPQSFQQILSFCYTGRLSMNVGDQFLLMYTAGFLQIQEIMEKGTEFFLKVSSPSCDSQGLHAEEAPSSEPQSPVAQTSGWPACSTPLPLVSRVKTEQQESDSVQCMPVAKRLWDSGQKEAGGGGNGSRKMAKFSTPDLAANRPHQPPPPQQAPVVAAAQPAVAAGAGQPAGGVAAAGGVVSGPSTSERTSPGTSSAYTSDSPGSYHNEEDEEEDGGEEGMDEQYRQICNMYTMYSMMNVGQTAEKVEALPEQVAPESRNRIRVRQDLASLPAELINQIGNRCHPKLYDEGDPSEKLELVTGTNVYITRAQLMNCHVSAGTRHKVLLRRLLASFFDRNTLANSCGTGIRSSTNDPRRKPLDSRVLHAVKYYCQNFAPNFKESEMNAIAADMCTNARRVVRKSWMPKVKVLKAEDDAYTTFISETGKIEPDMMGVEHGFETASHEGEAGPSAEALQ
inactive: [1] -0.029 | [2] 0.039 | [3] 0.092 | [4] -0.037 | [5] -0.015

MRPS9 (UniProt P82933)
inactive: [1] -0.001 | [2] 0.008 | [3] -0.025 | [4] 0.034 | [5] 0.025

MMADHC (UniProt Q9H3L0)
UniProt Q9H3L0, sequence (Q9H3L0 whole entry, looked up): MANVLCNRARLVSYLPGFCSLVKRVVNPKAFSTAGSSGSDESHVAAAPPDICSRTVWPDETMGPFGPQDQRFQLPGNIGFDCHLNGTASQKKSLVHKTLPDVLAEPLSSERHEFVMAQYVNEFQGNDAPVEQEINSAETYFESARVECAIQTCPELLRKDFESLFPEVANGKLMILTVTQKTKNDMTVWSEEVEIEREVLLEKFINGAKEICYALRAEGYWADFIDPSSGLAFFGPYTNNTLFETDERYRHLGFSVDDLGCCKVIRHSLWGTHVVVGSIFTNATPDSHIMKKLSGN
inactive: [1] 0.056 | [2] -0.155 | [3] 0.057 | [4] 0.088 | [5] 0.077

MRPS12 (UniProt O15235)
inactive: [1] 0.019 | [2] -0.121 | [3] -0.176 | [4] 0.093 | [5] 0.061

NOSIP (UniProt Q9Y314)
inactive: [1] 0.056 | [2] 0.043 | [3] 0.179 | [4] -0.043 | [5] 0.016

ORC5 (UniProt O43913)
inactive: [1] -0.081 | [2] 0.02 | [3] 0.144 | [4] -0.016 | [5] -0.044

NA (UniProt B2RBV5)
inactive: [1] 0.002

NCAPH (UniProt Q15003)
inactive: [1] -0.067 | [2] 0.011 | [3] 0.109 | [4] -0.007 | [5] 0.001

MRPS5 (UniProt P82675)
inactive: [1] -0.017 | [2] 0.009 | [3] -0.03 | [4] 0.063 | [5] -0.077

NDUFS8 (UniProt O00217)
UniProt O00217, sequence (O00217 whole entry, looked up): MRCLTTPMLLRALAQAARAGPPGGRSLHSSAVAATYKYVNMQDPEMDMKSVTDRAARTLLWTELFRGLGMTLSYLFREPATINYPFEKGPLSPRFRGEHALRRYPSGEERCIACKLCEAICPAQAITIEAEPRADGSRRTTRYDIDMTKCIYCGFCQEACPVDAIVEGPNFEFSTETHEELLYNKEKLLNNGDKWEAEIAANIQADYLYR
inactive: [1] -0.049 | [2] 0.1 | [3] 0.082 | [4] -0.023 | [5] -0.02

MRPS35 (UniProt P82673)
inactive: [1] -0.011 | [2] -0.03 | [3] -0.033 | [4] 0.143 | [5] -0.004

MYH16 (UniProt Q9H6N6)
inactive: [1] -0.164 | [2] -0.042 | [3] -0.142 | [4] 0.069 | [5] -0.034

MORC2 (UniProt Q9Y6X9)
inactive: [1] -0.293

MUL1 (UniProt Q969V5)
UniProt Q969V5, sequence (Q969V5 whole entry, looked up): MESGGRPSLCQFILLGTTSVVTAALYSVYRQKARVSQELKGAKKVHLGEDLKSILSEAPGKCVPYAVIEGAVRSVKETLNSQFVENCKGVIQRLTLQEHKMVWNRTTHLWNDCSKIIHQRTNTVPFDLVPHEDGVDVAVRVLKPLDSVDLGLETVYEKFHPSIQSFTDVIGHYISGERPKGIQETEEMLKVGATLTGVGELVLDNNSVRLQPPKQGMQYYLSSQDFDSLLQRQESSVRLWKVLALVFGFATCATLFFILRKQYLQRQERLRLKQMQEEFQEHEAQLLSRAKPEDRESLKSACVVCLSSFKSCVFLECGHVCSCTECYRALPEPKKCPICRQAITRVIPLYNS
inactive: [1] -0.002 | [2] 0.006 | [3] 0.044 | [4] -0.107 | [5] 0.02

NFE2 (UniProt Q16621)
UniProt Q16621, sequence (Q16621 whole entry, looked up): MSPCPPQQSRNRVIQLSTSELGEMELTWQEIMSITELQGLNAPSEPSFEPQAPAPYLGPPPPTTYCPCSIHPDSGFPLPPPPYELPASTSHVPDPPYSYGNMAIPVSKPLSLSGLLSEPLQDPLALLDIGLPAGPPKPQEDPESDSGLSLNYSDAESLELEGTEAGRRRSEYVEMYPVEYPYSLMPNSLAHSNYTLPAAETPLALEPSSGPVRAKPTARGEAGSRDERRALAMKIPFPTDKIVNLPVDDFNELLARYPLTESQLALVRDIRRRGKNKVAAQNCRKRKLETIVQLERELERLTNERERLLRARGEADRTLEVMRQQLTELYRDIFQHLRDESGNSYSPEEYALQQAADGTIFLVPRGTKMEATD
inactive: [1] 0.054 | [2] -0.004 | [3] 0.12 | [4] 0.087 | [5] 0.145

MT-ND1 (UniProt P03886)
UniProt P03886, sequence (P03886 whole entry, looked up): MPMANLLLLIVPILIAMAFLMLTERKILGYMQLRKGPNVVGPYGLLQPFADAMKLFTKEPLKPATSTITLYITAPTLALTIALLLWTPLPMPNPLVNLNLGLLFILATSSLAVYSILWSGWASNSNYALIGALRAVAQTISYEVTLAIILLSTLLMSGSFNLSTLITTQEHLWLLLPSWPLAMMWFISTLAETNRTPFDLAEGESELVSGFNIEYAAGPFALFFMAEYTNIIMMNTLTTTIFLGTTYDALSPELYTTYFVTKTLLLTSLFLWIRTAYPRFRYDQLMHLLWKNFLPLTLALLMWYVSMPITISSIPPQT
inactive: [1] -0.024 | [2] -0.12 | [3] -0.24 | [4] -0.102 | [5] 0.177

NOP2 isoform 4 (UniProt P46087)
inactive: [1] 0.184 | [2] -0.494 | [3] -0.694 | [4] 0.409 | [5] -0.009

OSTM1 (UniProt Q86WC4)
inactive: [1] 0.023 | [2] 0.036 | [3] 0.058 | [4] -0.091 | [5] -0.013

OVCA2 (UniProt Q8WZ82)
inactive: [1] -0.152

MXRA7 (UniProt P84157)
UniProt P84157, sequence (P84157 whole entry, looked up): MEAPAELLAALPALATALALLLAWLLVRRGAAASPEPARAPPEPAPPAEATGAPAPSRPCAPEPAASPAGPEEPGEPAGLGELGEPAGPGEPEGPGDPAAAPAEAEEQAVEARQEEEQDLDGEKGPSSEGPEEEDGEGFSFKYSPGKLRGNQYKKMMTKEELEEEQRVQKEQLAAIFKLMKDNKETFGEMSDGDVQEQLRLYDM
inactive: [1] 0.008 | [2] 0.167 | [3] 0.293 | [4] 0.002 | [5] 0.024

NANS (UniProt Q9NR45)
inactive: [1] -0.031 | [2] 0.065 | [3] 0.071 | [4] -0.015 | [5] -0.024

NFYC (UniProt Q13952)
inactive: [1] 0.002 | [2] 0.063 | [3] 0.036 | [4] 0.014 | [5] -0.014

NCBP2AS2 (UniProt Q69YL0)
inactive: [1] 0.02 | [2] 0.019 | [3] 0.048 | [4] -0.038 | [5] -0.003

MTFR1L (UniProt Q9H019)
inactive: [1] -0.036 | [2] -0.009 | [3] 0.066 | [4] 0.048 | [5] 0.028

MIS12 (UniProt Q9H081)
inactive: [1] -0.02 | [2] 0.013 | [3] 0.064 | [4] -0.117 | [5] -0.022

NME1 isoform 2 (UniProt P15531)
inactive: [1] 0.095 | [2] 0.142 | [3] 0.069 | [4] 0.033 | [5] -0.108

NUMA1 (UniProt Q14980)
inactive: [1] 0.027 | [2] -0.05 | [3] -0.009 | [4] 0.022 | [5] 0.014

NA, A0A096LPI6
inactive: [1] 0.055 | [2] -0.023 | [3] -0.001 | [4] 0.017 | [5] 0.023

NCOA7 (UniProt Q8NI08)
inactive: [1] 0.03 | [2] 0.093 | [3] 0.036 | [4] 0.016 | [5] -0.058

NUDCD2 (UniProt Q8WVJ2)
UniProt Q8WVJ2, sequence (Q8WVJ2 whole entry, looked up): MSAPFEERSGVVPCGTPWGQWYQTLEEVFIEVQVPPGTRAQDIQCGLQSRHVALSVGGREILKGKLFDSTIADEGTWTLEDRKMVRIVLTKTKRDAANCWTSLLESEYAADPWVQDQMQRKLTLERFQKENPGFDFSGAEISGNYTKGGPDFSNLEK
inactive: [1] -0.037 | [2] 0.113 | [3] 0.099 | [4] 0.017 | [5] 0.037

NUP85 (UniProt Q9BW27)
inactive: [1] -0.009 | [2] -0.018 | [3] 0.042 | [4] -0.004 | [5] 0.019

NDUFB7 (UniProt P17568)
inactive: [1] -0.032 | [2] -0.01 | [3] -0.004 | [4] -0.015 | [5] 0.03

MORF4L2 (UniProt Q15014)
inactive: [1] 0.089 | [2] 0.001 | [3] -0.002 | [4] 0.028 | [5] 0.091

MNAT1 (UniProt P51948)
inactive: [1] 0.011 | [2] 0.088 | [3] 0.005 | [4] 0.033 | [5] 0.068

NUDT1 (UniProt P36639)
inactive: [1] 0.556 | [2] -0.043 | [3] 0.048 | [4] -0.137 | [5] 0.038

NNMT (UniProt P40261)
inactive: [1] 0.021 | [2] 0.051 | [3] 0.078 | [4] -0.009 | [5] -0.055

MRPS6 (UniProt P82932)
inactive: [1] -0.084 | [2] 0.012 | [3] 0.052 | [4] 0.052 | [5] -0.022

OPA1 isoform 2 (UniProt O60313)
UniProt O60313, sequence (O60313 whole entry, looked up): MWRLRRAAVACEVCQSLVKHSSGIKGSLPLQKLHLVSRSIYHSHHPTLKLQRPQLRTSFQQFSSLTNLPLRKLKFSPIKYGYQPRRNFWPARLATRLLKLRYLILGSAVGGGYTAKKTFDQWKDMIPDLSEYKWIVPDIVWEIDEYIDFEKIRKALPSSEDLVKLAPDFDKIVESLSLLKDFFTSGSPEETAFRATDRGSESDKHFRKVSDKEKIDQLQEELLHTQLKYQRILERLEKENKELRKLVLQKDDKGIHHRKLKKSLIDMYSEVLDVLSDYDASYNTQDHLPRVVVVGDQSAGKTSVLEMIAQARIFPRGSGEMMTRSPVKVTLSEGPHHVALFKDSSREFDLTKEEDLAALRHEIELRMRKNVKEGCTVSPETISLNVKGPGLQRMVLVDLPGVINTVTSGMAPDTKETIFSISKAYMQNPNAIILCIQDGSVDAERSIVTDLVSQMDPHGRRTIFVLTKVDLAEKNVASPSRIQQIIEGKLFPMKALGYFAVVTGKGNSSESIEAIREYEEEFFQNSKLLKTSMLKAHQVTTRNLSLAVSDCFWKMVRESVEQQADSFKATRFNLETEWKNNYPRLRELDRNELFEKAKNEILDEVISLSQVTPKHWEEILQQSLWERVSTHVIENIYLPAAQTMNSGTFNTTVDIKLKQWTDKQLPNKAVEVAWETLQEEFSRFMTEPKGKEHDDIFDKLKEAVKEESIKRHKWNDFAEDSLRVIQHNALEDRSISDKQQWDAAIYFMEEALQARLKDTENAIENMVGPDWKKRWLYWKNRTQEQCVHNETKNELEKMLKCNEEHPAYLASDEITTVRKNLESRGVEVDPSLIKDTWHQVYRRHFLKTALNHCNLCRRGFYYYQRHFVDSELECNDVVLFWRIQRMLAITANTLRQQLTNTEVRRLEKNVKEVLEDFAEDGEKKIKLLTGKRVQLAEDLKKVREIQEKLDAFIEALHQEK
inactive: [1] -0.054 | [2] 0.028 | [3] 0.021 | [4] -0.03 | [5] -0.037

MMS19 isoform 8 (UniProt Q96T76)
inactive: [1] -0.034 | [2] -0.001 | [3] 0.133 | [4] 0.002 | [5] -0.003
